# Laboratory results as given in the supplement of paper PMC12067093, “Discovery and optimisation of a covalent ligand for TRIM25 and its application to targeted protein ubiquitination” (Chemical Science, 2025).
# About 21,000 targets were measured; listed, in parts, are those with the largest changes and a random draw of the rest.
# Compound: CC1Cc2ccccc2N1C(=O)C1CCCN(C1)C(=O)CCl (mixture of isomers) [TRIM25 ligand 11 (diastereomer mixture)]
# Assay: probe-labelled cysteine peptide fold change vs DMSO (competition) (log2 fold change); higher = less target engagement (more negative = stronger competition)
# Conditions: THP-1, incubation time: 4 h
# 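Further: competitive chemoproteomic profiling in live THP-1 cells with an iodoacetamide desthiobiotin (IA-DTB) probe, comparing probe-labelled peptide intensities in compound-treated cells against DMSO-treated controls.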
# Sequence of UniProt Q8IX12 (Q8IX12 whole entry, looked up): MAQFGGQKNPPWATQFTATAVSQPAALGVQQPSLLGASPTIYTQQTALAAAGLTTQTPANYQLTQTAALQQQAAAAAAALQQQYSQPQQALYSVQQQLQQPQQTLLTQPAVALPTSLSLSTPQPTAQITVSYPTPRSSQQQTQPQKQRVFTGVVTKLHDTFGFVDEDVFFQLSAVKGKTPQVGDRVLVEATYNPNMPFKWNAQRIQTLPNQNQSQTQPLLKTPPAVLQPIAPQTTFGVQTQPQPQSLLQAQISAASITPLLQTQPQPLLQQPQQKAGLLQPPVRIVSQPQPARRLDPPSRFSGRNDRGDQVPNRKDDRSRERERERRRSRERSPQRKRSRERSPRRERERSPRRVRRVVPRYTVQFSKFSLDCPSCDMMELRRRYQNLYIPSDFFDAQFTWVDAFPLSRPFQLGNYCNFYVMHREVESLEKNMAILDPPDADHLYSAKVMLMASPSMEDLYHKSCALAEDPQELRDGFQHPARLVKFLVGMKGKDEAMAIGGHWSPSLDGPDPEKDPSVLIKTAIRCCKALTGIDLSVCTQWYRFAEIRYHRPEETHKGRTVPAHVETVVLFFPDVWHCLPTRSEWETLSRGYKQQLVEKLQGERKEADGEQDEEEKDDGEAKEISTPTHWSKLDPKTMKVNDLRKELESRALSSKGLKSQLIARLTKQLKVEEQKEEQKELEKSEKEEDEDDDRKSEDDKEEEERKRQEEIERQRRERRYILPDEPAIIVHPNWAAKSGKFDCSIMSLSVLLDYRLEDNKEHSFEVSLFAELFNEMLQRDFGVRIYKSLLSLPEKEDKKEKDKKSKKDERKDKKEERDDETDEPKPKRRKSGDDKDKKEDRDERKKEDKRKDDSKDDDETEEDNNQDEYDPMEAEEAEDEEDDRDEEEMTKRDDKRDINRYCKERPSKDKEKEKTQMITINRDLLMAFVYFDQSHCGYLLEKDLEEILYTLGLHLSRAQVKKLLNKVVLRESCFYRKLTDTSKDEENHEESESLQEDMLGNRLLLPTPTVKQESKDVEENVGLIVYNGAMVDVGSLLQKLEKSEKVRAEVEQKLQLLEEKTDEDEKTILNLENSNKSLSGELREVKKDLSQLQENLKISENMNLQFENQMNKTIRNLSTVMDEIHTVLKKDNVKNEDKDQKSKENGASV
# Sequence of UniProt O95628 (O95628 whole entry, looked up): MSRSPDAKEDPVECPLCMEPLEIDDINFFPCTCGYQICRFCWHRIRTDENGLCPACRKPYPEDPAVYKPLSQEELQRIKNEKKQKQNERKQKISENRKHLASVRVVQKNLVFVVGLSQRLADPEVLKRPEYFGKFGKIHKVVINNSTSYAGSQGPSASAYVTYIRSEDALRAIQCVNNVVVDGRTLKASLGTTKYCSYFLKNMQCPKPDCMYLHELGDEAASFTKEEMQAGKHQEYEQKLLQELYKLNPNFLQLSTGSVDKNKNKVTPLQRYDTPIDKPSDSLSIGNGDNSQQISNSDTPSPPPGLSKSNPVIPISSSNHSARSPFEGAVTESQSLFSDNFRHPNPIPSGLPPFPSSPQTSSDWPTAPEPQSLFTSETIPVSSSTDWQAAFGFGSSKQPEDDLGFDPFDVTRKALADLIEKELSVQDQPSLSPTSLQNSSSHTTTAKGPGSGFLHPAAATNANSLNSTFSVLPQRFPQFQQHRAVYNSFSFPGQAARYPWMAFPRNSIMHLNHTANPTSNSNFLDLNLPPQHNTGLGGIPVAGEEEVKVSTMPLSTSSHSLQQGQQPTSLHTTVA
# Sequence of UniProt P23528 (P23528 whole entry, looked up): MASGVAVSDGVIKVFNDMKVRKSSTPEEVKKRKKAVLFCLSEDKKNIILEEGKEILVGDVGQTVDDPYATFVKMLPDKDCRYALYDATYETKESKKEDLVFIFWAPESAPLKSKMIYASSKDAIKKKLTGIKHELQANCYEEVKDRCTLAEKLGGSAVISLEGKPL
# Sequence of UniProt Q13555 (Q13555 whole entry, looked up): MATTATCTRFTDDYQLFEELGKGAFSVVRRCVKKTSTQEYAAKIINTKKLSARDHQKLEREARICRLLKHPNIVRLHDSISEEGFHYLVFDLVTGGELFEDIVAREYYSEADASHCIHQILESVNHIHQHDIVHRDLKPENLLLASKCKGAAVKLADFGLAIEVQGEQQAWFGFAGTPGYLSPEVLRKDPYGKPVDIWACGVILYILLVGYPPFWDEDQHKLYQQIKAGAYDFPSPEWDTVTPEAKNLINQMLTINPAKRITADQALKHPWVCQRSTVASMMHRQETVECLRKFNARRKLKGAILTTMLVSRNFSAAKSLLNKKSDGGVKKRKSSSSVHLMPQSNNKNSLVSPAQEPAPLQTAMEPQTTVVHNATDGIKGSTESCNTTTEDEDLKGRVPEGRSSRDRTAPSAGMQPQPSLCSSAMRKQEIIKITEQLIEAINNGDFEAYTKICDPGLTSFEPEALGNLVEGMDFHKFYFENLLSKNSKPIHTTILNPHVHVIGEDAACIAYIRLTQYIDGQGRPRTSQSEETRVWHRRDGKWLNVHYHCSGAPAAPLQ
# Sequence of UniProt Q9H9Q2 (Q9H9Q2 whole entry, looked up): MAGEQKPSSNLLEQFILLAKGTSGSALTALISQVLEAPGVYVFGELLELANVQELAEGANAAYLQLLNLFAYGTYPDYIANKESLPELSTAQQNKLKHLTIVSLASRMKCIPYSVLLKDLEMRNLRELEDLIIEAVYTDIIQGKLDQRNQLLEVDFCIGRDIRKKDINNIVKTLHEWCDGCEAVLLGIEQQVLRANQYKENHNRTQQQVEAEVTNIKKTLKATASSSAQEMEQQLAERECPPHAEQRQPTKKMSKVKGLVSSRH
# Sequence of UniProt O75909 (O75909 whole entry, looked up): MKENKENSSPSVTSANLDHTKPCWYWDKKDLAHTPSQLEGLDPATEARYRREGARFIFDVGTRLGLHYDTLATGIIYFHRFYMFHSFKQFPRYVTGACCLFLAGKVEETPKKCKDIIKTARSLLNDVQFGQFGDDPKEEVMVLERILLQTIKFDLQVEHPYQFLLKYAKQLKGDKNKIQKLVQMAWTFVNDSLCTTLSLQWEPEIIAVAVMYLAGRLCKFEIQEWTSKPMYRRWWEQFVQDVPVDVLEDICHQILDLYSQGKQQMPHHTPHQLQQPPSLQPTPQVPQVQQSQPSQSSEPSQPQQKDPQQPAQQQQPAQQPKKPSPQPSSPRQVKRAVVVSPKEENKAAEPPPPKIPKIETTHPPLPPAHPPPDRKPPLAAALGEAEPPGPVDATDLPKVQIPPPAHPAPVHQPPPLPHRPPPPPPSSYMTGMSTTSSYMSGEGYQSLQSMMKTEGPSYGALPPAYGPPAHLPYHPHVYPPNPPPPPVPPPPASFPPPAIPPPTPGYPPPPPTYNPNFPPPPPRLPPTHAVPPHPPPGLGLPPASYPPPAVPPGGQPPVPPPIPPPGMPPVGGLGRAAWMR
# Sequence of UniProt Q96JB2 (Q96JB2 whole entry, looked up): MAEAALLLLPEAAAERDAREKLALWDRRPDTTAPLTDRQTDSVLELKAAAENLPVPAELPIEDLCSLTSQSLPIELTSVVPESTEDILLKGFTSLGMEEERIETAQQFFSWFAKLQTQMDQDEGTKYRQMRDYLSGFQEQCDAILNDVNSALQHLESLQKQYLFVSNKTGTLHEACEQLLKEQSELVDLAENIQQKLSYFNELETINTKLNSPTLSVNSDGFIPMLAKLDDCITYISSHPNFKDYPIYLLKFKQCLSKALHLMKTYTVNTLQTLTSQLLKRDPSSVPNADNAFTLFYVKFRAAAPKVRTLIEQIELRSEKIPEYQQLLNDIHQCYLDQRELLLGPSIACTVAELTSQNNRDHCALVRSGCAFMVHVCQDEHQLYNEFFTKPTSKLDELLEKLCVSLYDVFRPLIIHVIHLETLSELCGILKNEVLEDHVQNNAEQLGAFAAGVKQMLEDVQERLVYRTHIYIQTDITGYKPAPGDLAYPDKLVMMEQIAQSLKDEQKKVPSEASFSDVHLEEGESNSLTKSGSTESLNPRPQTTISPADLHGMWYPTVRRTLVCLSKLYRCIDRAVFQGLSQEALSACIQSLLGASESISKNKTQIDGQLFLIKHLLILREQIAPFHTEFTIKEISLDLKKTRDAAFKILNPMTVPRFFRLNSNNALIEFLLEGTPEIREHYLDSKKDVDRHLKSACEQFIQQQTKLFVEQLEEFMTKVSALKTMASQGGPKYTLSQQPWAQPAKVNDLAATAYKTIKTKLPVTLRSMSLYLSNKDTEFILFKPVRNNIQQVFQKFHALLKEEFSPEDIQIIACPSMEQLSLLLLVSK
# Sequence of UniProt Q9Y259 (Q9Y259 whole entry, looked up): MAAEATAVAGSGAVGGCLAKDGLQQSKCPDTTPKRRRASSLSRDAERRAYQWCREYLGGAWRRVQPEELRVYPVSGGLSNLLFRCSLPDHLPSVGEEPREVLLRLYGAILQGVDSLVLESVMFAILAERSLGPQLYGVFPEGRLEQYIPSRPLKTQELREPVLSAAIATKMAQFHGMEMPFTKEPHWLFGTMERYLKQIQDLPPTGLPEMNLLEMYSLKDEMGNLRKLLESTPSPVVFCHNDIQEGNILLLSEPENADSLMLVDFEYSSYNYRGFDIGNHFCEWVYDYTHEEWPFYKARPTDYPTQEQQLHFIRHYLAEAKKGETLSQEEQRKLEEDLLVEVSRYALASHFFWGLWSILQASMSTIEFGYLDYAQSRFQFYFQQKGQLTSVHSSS
# Sequence of UniProt Q99439 (Q99439 whole entry, looked up): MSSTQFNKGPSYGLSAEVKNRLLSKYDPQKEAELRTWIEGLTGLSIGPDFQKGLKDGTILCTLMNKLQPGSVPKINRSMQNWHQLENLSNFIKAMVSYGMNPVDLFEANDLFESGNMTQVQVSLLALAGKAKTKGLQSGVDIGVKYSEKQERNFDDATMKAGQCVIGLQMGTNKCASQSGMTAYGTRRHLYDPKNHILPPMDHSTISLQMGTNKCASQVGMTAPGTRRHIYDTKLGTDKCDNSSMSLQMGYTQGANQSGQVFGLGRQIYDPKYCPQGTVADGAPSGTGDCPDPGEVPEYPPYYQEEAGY
Target,probe-labelled cysteine peptide fold change (10 µM),probe-labelled cysteine peptide fold change (50 µM)
CNN2_Q99439_61_DGTILCTLMNK (UniProt Q99439),0.00655,0.0892
CNOT4_O95628_175_AIQCVNNVVVDGR (UniProt O95628),0.0992,0.172
BTBD2_Q9BX70_241_LFDEPQLASLCLENIDK (UniProt Q9BX70),0.22,0.0147
COPS7B_Q9H9Q2_157_NQLLEVDFCIGR (UniProt Q9H9Q2),-0.0213,-0.0864
COPA_P53621_1148_KILSACEK (UniProt P53621),-0.616,-0.459
CCNK_O75909_99_YVTGACCLFLAGK (UniProt O75909),0.1,0.32
CDYL_Q9Y232_571_MELEQANERECEVLK (UniProt Q9Y232),-0.0968,-0.0996
CFL1_P23528_139_KLTGIKHELQANCYEEVK (UniProt P23528),-0.632,-0.503
CLCN3_P51790_733_VCFAQHTPSLPAESPRPLK (UniProt P51790),0.0602,0.0245
CHKB_Q9Y259_85_CSLPDHLPSVGEEPREVLLR (UniProt Q9Y259),-0.301,-0.0104
BZW2_Q9Y6E2_97_MTNHCVFSANEDHETIR (UniProt Q9Y6E2),0.0541,-0.0628
CASP8_Q14790_345_CPSLAGKPK (UniProt Q14790),-0.0611,-0.0798
CNOT8_Q9UFF9_148_HEEEGIDTLHFAELLMTSGVVLCDNVK (UniProt Q9UFF9),0.648,0.338
CAMK2G_Q13555_7_ATTATCTR (UniProt Q13555),0.042,-0.225
CCT5_P48643_181_VVNSCHR (UniProt P48643),0.109,0.0213
CCAR1_Q8IX12_937_DLLMAFVYFDQSHCGYLLEK (UniProt Q8IX12),0.653,0.739
COG3_Q96JB2_363_ELLLGPSIACTVAELTSQNNRDHCALVR (UniProt Q96JB2),-0.436,0.793
